Compounds with a hit are over-represented: about 12% of the library has one in this group of screens.
Sfp PPTase inh: qHTS Assay for Inhibitors of Bacillus subtilis Sfp phosphopantetheinyl transferase (PPTase); 4'-phosphopantetheinyl transferase ffp (Bacillus subtilis), Q9F4F7; Biochemical Sfp PPTase activity, qHTS; Potency, µM, actives largely listed as inhibitors; hit rate 3.5% among 310,000;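 also: the enzyme is Sfp with the accession as filed and its product quenches rhodamine fluorescence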
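Sfp 15 nM + cpd, 15 min RT; start w/ rhodamine-CoA 5 uM, BHQ-2-YbbR 12.5 uM (final); 50 mM Hepes pH 7.6, 10 mM MgCl2, 0.01% NP-40, 0.01% BSA; read 525/598 nm at 0 and 30 min.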
HP1b binding inh: HTS for Inhibitors of HP1-beta Chromodomain Interactions with Methylated Histone Tails | AlphaScreen HP1-beta / biotin-H3K9me3 peptide binding | Potency, µM (doses to about 114 µM), hits mostly inhibitors | hit rate 0.56% among 390,000 | AID 540317, 2011; also: nearly all actives have a fitted effect of over 70% in size
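Compound inhibition of the preformed complex between 50 nM HP1-beta and 50 nM biotinylated H3K9me3 peptide was read by AlphaScreen. Buffer was PBS pH 7.4 with 0.01% Tween-20. Incubations ran 30 min at room temperature, with 10 ug/mL donor/acceptor beads.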
JMJD2A Tudor inh: qHTS Assay for Inhibitors of JMJD2A-Tudor Domain; AlphaScreen JMJD2A-Tudor / H3K4me3 peptide binding; Lysine-specific demethylase 4A (Homo sapiens), O75164; Potency, µM (highest dose often 114 µM), most hits filed as inhibitors; hit rate 4.4% among 390,000; also: nearly all actives have a fitted effect of over 50% in size
BAZ2B block: qHTS Assay for Inhibitors of BAZ2B; Bromodomain adjacent to zinc finger domain protein 2B (Homo sapiens), Q9UIF8; AlphaScreen BAZ2B-H3K14Ac peptide displacement; Potency, µM (series often up to 114 µM), usual class: inhibitors; hit rate 4.4% among 360,000; AID 504333, 2011; also: nearly all actives have a fitted effect of over 60% in size
Target sequence (Q9UIF8 whole entry, looked up, the tested form may be a part): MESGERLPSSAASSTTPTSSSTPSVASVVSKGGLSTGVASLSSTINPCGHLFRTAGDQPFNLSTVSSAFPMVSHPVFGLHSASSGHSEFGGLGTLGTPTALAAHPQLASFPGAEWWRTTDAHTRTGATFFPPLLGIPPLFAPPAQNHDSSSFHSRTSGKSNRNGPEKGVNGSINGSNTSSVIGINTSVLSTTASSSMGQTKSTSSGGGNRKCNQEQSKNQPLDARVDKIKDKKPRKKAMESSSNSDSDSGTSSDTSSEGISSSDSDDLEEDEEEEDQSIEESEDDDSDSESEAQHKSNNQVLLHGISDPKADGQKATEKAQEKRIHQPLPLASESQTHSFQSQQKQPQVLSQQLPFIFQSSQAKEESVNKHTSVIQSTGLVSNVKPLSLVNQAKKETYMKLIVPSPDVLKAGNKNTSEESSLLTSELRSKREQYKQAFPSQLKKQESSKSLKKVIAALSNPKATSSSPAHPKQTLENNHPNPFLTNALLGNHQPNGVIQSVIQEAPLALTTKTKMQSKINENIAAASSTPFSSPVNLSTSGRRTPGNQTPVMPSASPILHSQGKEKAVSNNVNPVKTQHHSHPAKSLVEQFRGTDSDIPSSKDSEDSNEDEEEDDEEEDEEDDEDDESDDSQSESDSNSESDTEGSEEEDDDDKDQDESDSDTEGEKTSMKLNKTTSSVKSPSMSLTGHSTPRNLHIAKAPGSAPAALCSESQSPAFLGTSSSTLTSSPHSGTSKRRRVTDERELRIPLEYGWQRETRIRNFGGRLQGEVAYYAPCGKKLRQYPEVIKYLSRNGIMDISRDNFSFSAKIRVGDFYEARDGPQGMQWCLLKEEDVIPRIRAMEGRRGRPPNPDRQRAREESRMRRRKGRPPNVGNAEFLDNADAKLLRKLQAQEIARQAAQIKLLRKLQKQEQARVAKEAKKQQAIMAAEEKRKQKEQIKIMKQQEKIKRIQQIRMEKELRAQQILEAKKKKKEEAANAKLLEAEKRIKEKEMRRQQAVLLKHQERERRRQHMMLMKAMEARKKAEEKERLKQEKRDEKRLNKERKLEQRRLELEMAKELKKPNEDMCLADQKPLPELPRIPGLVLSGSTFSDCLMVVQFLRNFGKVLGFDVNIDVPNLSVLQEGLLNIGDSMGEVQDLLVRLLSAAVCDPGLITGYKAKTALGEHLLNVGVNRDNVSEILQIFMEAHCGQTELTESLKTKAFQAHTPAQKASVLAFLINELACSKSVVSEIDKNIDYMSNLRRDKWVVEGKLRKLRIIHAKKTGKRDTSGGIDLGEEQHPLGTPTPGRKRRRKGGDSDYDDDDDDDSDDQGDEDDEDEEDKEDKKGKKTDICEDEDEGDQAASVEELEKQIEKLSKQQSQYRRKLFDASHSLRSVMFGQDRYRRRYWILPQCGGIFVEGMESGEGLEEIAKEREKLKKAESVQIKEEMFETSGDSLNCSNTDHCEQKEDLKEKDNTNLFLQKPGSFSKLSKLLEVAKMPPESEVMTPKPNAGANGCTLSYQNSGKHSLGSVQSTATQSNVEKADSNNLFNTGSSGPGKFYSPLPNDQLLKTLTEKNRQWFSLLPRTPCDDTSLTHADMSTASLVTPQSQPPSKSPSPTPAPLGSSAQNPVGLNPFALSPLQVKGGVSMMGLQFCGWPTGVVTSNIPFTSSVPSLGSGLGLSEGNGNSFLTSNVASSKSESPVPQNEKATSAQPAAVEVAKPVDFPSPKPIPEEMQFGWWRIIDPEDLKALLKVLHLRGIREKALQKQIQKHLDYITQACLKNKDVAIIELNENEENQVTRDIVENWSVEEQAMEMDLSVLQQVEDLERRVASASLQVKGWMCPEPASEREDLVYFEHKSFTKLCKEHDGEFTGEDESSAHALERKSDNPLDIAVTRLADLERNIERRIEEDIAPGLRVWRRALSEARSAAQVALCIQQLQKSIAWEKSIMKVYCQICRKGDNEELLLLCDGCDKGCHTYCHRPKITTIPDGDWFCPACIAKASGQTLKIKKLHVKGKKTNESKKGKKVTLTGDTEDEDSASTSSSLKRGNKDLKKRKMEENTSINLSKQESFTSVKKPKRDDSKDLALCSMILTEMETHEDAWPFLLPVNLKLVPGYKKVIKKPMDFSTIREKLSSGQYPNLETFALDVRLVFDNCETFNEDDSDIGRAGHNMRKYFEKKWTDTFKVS
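In this displacement format the biotinylated H3(5-23) peptide acetylated at Lys14 serves as ligand at 50 nM, with BAZ2B at 50 nM in PBS pH 7.4 containing 0.01% Tween-20. Donor and acceptor beads are 10 ug/mL final.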
G9a block: qHTS Assay for Inhibitors of Histone Lysine Methyltransferase G9a. hit rate 8.8% among 350,000. Histone-lysine N-methyltransferase EHMT2 (Homo sapiens), Q96KQ7. Potency, µM (highest dose often 102 µM), usual class: inhibitors. G9a H3K9 monomethylation, AlphaScreen, 2 h; also: nearly all actives have a fitted effect of over 75% in size
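Quantitative HTS format: methyltransferase activity on a biotin-tagged H3K9 peptide is measured by AlphaScreen, using a rabbit anti-monomethyl-H3K9 antibody with streptavidin donor and anti-IgG acceptor beads. Final levels are 20 nM enzyme, 500 nM peptide, 20 uM SAM; 2 h RT.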
Of the large screens only hits and unclear results are named; the others gave an inactive call; ! = not active in a repeat. Calls follow the shape of the dose curve; as a rule, active = well fitted curve in the direction sought with a large enough effect; inconclusive = small, poorly fitted or top-dose-only effect, or another doubt; inactive = no such curve, though single readings can be large; an effect the other way counts as inactive or inconclusive.

Cc1ccc(C)c(NC(=O)C2C3C=CC(O3)C2C(=O)O)c1 (centres undefined)	G9a block 44.7µM
COc1cc2c(cc1OC)C(C(=O)Nc1cccc(C)n1)C(c1cccnc1)N(C)C2=O (centres undefined)	none
COCC(=O)Nc1nc2n(n1)C(c1ccc(OC)cc1)CC(c1ccc(OC)cc1)N2 (centres undefined)	none
CCOC(=O)Cc1csc(NC(=O)NC2(C(F)(F)F)Oc3ccccc3O2)n1	Sfp PPTase inh 45µM, BAZ2B block inconclusive, G9a block 8.9µM
O=C(NNc1ccc(Cl)cc1)c1c(F)cccc1Cl	G9a block 45µM
CC(=O)N1CCc2[nH]c3ccccc3c2C1	none
Cc1ccc(S(=O)(=O)Nc2nc3ccccc3nc2NCC2CCCO2)cc1 (centres undefined)	none
COc1ccc(S(=O)(=O)c2c(N)n(Cc3ccco3)c3nc4ccccc4nc23)cc1	Sfp PPTase inh 56.2µM, G9a block 44.7µM
NNC(=O)c1cc2c(ccc3ccccc32)o1	none
CN(/C=C/C(=C\C=[N+](C)c1ccccc1)OCCCS(=O)(=O)[O-])c1ccccc1	Sfp PPTase inh 79.4µM (no result: G9a block)
CCCCN1C=C(C(=O)OCC)C(=O)CC1	none (no result: Sfp PPTase inh, BAZ2B block, G9a block)
Cc1[nH]c(=O)[nH]c(=O)c1CSc1nnc([C@H](CC(C)C)NC(=O)OC(C)(C)C)o1	G9a block inconclusive
COc1ccc(OC)c(/C=C/C(=O)OCC(=O)NCc2ccco2)c1	G9a block inconclusive (no result: Sfp PPTase inh)
O=S(=O)(O)c1cccc2cccnc12	JMJD2A Tudor inh inconclusive (no result: Sfp PPTase inh, BAZ2B block, G9a block)
COc1ccc(C2c3ccc4ccccc4c3Oc3ncn(CCCO)c(=N)c32)cc1 (centres undefined)	Sfp PPTase inh inconclusive, BAZ2B block 71µM
CCCN(CCC)CCCNC(=O)C1CCCN(Cc2nc(-c3ccc(Cl)cc3)oc2C)C1 (centres undefined)	none (no result: Sfp PPTase inh)
O=c1cc[nH]c2c1ccc1cccnc12	BAZ2B block 56µM, G9a block inconclusive (no result: Sfp PPTase inh)
CCN(CC)CCOc1ccc(Cc2ccccc2)cc1	Sfp PPTase inh 79.4µM! (no result: HP1b binding inh, JMJD2A Tudor inh, BAZ2B block)
CCCn1c(SCC(=O)N2CC(=O)Nc3ccccc32)nc2ccccc21	Sfp PPTase inh inconclusive, G9a block 31.6µM
COc1ccc(-c2c(C#N)c(N)nc3sc(C(=O)c4ccccc4)c(N)c23)cc1	G9a block 50µM
COc1cc([N+](=O)[O-])ccc1NC(=O)/C=C/C(=O)O	G9a block 50.1µM
COc1cccc(C(C)NC(=S)NCc2ccc(Cl)cc2)c1 (centres undefined)	none
CCCCNC(=S)N1CCN(C)CC1	Sfp PPTase inh 10µM, HP1b binding inh 45µM, JMJD2A Tudor inh 11µM, BAZ2B block 40µM, G9a block 11µM
Clc1ccc(OCCCN2CCc3ccccc3C2)c(Br)c1	none
COc1ccc(OC)c(CNC(=O)c2cccc(NC(=O)N3CCSc4ncccc43)c2)c1	none (no result: Sfp PPTase inh)
Cc1cc(C)cc(NC(=O)CSc2n[nH]c(-c3cccnc3)n2)c1	none
CO[C@H]1/C=C/O[C@@]2(C)Oc3c(C)c(O)c4c(O)c(c(/C=N/N5CCN(C)CC5)c(O)c4c3C2=O)NC(=O)/C(C)=C\C=C\[C@H](C)[C@H](O)[C@@H](C)[C@@H](O)[C@@H](C)[C@H](OC(C)=O)[C@@H]1C	G9a block 20µM (no result: HP1b binding inh, JMJD2A Tudor inh, BAZ2B block)
O=CC(O)C1OC(=O)C(O)C1O (centres undefined)	HP1b binding inh inconclusive, JMJD2A Tudor inh 22µM (no result: Sfp PPTase inh, BAZ2B block, G9a block)
CCCCN(CC)CCNC(=O)c1nn(C)c2c1CS(=O)(=O)c1ccccc1-2	none (no result: Sfp PPTase inh)
CN(C(=O)/C=C/c1ccco1)c1ccccc1C(=O)O	Sfp PPTase inh 50µM, BAZ2B block inconclusive, G9a block 25µM
CC(C)CN1C(=O)C(=O)N(CC(=O)N2CCN(c3ccccc3)CC2)C1=O	none (no result: Sfp PPTase inh)
Cc1ccc(NC(=O)CN2C(=O)N/C(=C/c3ccc4c(c3)OCCO4)C2=O)cc1	none
COc1cccc2c(=S)c(CCC(C)=O)c(C)[nH]c12	HP1b binding inh inconclusive, JMJD2A Tudor inh 10µM, G9a block 1.58µM
